The source of these data is ChEMBL document CHEMBL1961873, “Compounds: GSK PKIS; Assays: Nanosyn kinase panel” (2012).

Each structure is given as a SMILES string.

For assay [1], the target named is Casein kinase I isoform gamma-2 (Homo sapiens) (UniProt P78368). To be noted: at 1 µM.
The target in assay [2] is Casein kinase I isoform gamma-3 (Homo sapiens) (UniProt Q9Y6M4). To be noted: at 0.1 µM.
The target is the same in assay [3]. The note with it: at 1 µM.
Assay [4] has as its target Cyclin-dependent kinase 1 (Homo sapiens) (UniProt P06493). To be noted: at 0.1 µM.
Assay [5] has the same target. The note with it: at 1 µM.
Assay [6] deals with Cyclin-dependent kinase 2 (Homo sapiens) (UniProt P24941). To be noted: at 0.1 µM.
Assay [7] shares this target. To be noted: at 1 µM.
The target is the same in assay [8]. The note with it: at 0.1 µM. This is another data set of the same source.
For assay [9] the target is unchanged. To be noted: at 1 µM. The source holds these as a separate data set.
For assay [10], the target named is T1, CDK3/Cyclin E (Homo sapiens) (UniProt P24864+Q00526). To be noted: at 0.1 µM.
Assay [11] has as its target T1, CDK3/Cyclin E (Homo sapiens). The note with it: at 1 µM.
The target of assay [12] is Cyclin-dependent kinase 4 (Homo sapiens) (UniProt P11802). The note with it: at 0.1 µM.
Assay [13] has the same target. The note with it: at 1 µM.
For assay [14], the target named is Cyclin-dependent kinase 5 (Homo sapiens) (UniProt Q00535). The note with it: at 0.1 µM.
Assay [15] shares this target. The note with it: at 1 µM.
The target in assay [16] is Cyclin-dependent kinase 6 (Homo sapiens) (UniProt Q00534). The note with it: at 0.1 µM.
Assay [17] shares this target. To be noted: at 1 µM.
For assay [18], the target named is Dual specificity protein kinase CLK2 (Homo sapiens) (UniProt P49760). The note with it: at 0.1 µM.
For assay [19] the target is unchanged. The note with it: at 1 µM.
Assay [20] deals with Dual specificity protein kinase CLK3 (Homo sapiens) (UniProt P49761). To be noted: at 0.1 µM.
Sequence of Dual specificity protein kinase CLK3 (Homo sapiens) (P49761 whole entry, looked up): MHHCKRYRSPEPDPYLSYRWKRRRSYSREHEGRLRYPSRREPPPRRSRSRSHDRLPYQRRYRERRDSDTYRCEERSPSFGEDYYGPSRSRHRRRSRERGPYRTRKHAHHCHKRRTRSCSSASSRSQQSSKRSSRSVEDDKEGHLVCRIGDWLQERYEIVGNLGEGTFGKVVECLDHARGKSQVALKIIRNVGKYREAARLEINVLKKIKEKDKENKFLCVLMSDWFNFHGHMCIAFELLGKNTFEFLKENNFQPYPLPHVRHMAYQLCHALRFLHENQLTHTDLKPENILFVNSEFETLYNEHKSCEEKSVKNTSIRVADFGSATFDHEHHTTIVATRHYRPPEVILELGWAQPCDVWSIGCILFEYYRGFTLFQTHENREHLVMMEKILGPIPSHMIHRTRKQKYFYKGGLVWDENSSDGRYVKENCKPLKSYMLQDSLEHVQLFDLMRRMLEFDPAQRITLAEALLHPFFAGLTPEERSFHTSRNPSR

Sequence of Casein kinase I isoform gamma-3 (Homo sapiens) (Q9Y6M4 whole entry, looked up, canonical isoform): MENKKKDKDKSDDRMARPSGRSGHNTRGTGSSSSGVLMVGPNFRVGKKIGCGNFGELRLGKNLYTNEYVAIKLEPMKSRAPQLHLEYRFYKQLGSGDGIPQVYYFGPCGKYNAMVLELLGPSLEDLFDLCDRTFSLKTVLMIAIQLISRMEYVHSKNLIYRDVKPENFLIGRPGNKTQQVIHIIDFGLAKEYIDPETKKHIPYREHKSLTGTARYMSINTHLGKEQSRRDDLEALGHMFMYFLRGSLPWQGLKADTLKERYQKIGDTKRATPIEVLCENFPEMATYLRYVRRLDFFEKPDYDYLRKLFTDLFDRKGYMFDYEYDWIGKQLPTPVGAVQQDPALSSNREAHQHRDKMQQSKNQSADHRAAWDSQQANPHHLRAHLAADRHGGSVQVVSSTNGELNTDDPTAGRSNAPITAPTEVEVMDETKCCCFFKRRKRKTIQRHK
Sequence of Cyclin-dependent kinase 4 (Homo sapiens) (P11802 whole entry): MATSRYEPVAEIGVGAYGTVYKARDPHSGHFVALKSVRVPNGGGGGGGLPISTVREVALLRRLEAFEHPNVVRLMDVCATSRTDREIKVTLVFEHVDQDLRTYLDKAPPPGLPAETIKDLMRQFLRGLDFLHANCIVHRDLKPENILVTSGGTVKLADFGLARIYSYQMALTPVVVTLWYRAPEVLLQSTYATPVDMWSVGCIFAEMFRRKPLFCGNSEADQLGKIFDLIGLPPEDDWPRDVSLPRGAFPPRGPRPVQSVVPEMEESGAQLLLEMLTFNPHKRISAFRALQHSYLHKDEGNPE
Sequence of Cyclin-dependent kinase 1 (Homo sapiens) (P06493 whole entry, looked up): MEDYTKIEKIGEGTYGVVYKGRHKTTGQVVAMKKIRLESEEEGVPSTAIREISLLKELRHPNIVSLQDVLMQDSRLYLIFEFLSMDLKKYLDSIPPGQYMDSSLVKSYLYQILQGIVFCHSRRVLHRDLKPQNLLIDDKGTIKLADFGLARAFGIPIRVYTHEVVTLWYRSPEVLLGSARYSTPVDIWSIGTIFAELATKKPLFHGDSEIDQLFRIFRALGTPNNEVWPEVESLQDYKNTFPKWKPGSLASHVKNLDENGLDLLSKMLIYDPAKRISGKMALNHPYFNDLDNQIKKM
Sequence of Cyclin-dependent kinase 5 (Homo sapiens) (Q00535 whole entry, looked up): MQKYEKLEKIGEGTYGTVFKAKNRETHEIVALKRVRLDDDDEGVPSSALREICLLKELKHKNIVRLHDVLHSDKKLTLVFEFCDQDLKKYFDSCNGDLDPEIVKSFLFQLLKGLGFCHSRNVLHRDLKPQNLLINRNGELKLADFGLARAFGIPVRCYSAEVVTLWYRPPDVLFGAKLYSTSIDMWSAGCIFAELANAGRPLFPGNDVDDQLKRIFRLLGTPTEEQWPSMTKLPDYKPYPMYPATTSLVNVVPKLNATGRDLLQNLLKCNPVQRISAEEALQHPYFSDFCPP
Sequence of Dual specificity protein kinase CLK2 (Homo sapiens) (P49760 whole entry, looked up): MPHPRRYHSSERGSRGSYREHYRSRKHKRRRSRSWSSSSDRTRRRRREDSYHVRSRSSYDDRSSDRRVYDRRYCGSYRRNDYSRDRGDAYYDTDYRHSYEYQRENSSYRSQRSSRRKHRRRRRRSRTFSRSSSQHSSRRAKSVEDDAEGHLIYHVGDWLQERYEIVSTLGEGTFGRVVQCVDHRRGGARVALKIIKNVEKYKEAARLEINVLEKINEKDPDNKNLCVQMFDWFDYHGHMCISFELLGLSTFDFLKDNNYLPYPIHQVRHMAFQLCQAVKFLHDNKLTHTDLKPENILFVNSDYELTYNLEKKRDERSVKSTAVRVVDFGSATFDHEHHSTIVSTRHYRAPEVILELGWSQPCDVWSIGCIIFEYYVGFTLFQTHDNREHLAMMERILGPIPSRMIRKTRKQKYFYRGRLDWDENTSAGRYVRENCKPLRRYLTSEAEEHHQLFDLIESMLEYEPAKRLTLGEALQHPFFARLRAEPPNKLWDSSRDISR
Sequence of Casein kinase I isoform gamma-2 (Homo sapiens) (P78368 whole entry, looked up, canonical isoform): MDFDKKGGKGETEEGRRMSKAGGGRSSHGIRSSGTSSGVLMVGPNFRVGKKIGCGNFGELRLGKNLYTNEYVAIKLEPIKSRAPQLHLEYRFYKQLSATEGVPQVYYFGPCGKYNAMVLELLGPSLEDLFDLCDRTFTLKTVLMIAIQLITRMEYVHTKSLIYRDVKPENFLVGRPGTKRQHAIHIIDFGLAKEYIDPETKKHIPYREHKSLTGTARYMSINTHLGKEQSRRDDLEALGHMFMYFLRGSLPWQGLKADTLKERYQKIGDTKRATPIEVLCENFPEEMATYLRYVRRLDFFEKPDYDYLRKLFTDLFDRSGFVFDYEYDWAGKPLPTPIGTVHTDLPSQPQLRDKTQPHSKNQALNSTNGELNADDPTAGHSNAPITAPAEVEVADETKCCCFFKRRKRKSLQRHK
Sequence of Cyclin-dependent kinase 6 (Homo sapiens) (Q00534 whole entry): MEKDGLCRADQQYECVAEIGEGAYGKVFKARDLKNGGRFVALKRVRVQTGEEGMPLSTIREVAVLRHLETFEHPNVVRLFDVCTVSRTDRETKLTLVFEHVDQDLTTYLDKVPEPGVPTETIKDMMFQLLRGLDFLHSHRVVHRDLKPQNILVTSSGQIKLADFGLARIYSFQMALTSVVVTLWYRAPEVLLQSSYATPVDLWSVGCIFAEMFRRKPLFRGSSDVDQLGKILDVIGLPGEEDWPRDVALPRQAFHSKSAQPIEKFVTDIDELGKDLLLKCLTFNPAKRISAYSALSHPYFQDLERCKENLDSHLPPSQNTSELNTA
T1 sequence (P24864 whole entry, looked up): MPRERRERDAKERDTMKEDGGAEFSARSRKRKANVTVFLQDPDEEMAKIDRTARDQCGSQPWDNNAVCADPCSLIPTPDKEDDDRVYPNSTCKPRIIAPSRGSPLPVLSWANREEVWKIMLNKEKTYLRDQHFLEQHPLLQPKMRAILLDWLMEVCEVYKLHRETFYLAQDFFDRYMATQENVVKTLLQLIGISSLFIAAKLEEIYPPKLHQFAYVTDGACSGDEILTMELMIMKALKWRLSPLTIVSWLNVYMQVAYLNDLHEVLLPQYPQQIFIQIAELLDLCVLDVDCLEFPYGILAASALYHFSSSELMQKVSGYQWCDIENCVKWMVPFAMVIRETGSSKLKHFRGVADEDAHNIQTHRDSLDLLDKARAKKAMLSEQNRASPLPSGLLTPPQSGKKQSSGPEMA
T1 sequence (Q00526 whole entry, looked up): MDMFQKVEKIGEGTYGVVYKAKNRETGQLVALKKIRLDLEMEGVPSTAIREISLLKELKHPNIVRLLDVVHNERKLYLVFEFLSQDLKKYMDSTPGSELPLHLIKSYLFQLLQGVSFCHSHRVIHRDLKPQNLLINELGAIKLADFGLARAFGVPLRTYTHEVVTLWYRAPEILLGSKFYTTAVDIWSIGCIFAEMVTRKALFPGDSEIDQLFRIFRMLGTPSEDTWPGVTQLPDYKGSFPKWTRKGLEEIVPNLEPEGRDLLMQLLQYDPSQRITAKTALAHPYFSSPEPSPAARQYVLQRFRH

Consider `CCNC(=O)O[C@H]1CN[C@H](C#Cc2cc3ncnc(Nc4ccc(OCc5cccc(F)c5)c(Cl)c4)c3s2)C1`, for which the inhibition in assay [1] turned out to be 2.86%; in [2], 3.84%; in assay [3], 0.57%; in assay [4] it was 0.57%; in [5], 2.13%; in assay [6], 2.63%. For the same molecule, the inhibition in [7] is -0.72%; in assay [8], 2.61%; in [9], 3.62%; in [10] it was 1.08%; in assay [11], 0.27%; in assay [12] it was 2.39%. The inhibition in assay [13] came to 3.42%; in assay [14], 0.38%; in assay [15], 1.78%; in [16], 9.65%; in assay [17] it was 9.16%; in assay [18] it was 1.63%. The inhibition stood at 2.34% in [19] and 0.76% in [20].

`COc1cc2c(cc1Nc1nc(Nc3ccsc3C(N)=O)c3cc[nH]c3n1)N(C(=O)CN(C)C)CCC2(C)C`: the inhibition in assay [1] amounted to 20.6%; in assay [2] it was 4.29%; in assay [3], 24.3%; in [4], 2.56%; in assay [5], 6.04%; in assay [6] it was 3.04%. The inhibition in assay [7] is -0.79%; in assay [8], 8.82%; in assay [9] it was 10.2%; in [10], 8.96%; in assay [11] it was -1.09%; in assay [12], 5.42%. The inhibition amounted to 8.61% in [13]; 6.36% in assay [14]; 7.33% in assay [15]; 1.59% in assay [16]; 9.92% in assay [17]; 29% in assay [18]. The inhibition in assay [19] stood at 79.5%; in assay [20] it was 2%.

Take `CCCN1CCC(c2ccc(Nc3nc(Nc4cc(F)ccc4C(N)=O)c4cc[nH]c4n3)c(OC)c2)CC1`: the inhibition was 72.7% in [1]; 35.4% in [2]; 79.8% in [3]; 1.73% in assay [4]; 6.31% in [5]; 1.78% in assay [6]. Also, the inhibition is 0.94% in assay [7]; 7.06% in assay [8]; 11.8% in [9]; 4.1% in assay [10]; -1.93% in assay [11]; 7.7% in [12]. The inhibition worked out at 25.7% in assay [13]; 2.09% in [14]; 6.47% in assay [15]; 4.48% in assay [16]; 17.9% in [17]; 59.1% in [18]. Further, the inhibition was 93.8% in assay [19] and 3.2% in [20].

Take `COc1ccc(-c2nn3ncccc3c2-c2ccnc(Nc3ccc4c(c3)OCCO4)n2)cc1`: the inhibition in [1] is 3.08%; in [2], 0.17%; in assay [3], 1.38%; in [4] it was 0.5%; in [5], 1.38%; in assay [6], 0.22%. The inhibition in assay [7] is 0.43%; in assay [8], -0.84%; in assay [9] it was -0.22%; in [10], -2.12%; in assay [11] it was -2.16%; in assay [12], -0.27%. For the same molecule, the inhibition is 2.65% in assay [13]; -0.08% in [14]; 2.41% in assay [15]; -4.12% in [16]; -0.81% in [17]; 0.37% in [18]. Also, the inhibition was 0.98% in assay [19] and -0.22% in assay [20].

As to `FC(F)(F)c1cccc(-c2nn3ncccc3c2-c2ccnc(Nc3ccc4c(c3)OCCO4)n2)c1`, the inhibition came out at 3.28% in [1]; 1.54% in assay [2]; 4.56% in [3]; 1.58% in [4]; 3.23% in assay [5]; 1.29% in assay [6]. For the same molecule, the inhibition is 0.77% in assay [7]; 4.14% in [8]; 4.5% in assay [9]; 1.7% in [10]; -0.03% in [11]; 2.66% in assay [12]. In addition, the inhibition is 4.56% in assay [13]; 1.65% in assay [14]; 2.11% in assay [15]; -1.79% in assay [16]; 2.39% in [17]; 1.11% in [18]. In addition, the values for the inhibition in [19] and in assay [20] were 0.64% and 0.73%, respectively.

As to `O=C(Nc1n[nH]c2cc(-c3ccc(F)cc3)ccc12)C1CC1`, the inhibition was 3.16% in assay [1]; 1.93% in assay [2]; 3.02% in assay [3]; 0.08% in [4]; 4.52% in assay [5]; -0.94% in assay [6]. For the same molecule, the inhibition in assay [7] stood at 5.81%; in assay [8], 2.56%; in [9], 6.81%; in [10], 2.18%; in assay [11], 2.42%; in assay [12], 2.64%. In addition, the inhibition was 6.92% in assay [13]; 0.56% in assay [14]; 3.03% in [15]; -1.47% in [16]; 24.6% in [17]; 0.75% in assay [18]. Moreover, the inhibition is 0.48% in assay [19] and 1.11% in assay [20].

Take `COc1ccc(CNC(=O)c2ccc(-c3cc(-c4nnc(C)o4)ccc3C)cc2)cc1`: the inhibition in [1] was 0.62%; in [2] it was 0.01%; in [3] it was 0.83%; in assay [4], 1.08%; in assay [5], 1.37%; in assay [6] it was -2.09%. Also, the inhibition was -1.7% in assay [7]; 1.68% in assay [8]; 3.08% in assay [9]; 3.23% in [10]; -1.03% in [11]; 1.82% in [12]. For the same molecule, the inhibition in assay [13] was 2.19%; in assay [14] it was 1.52%; in assay [15] it was 1.19%; in assay [16] it was -1.69%; in assay [17], -2.05%; in assay [18], 0.99%. In addition, the inhibition in [19] turned out to be 2.3%; in assay [20], 2.46%.

With `CC(=O)NCc1cccc(C#Cc2cncnc2Nc2ccc(OCc3cccc(F)c3)c(Cl)c2)c1`, the inhibition in [1] is 0.99%; in [2], -1.04%; in assay [3], -0.37%; in assay [4], 0.28%; in assay [5] it was 2.88%; in assay [6], 1.01%. The inhibition in [7] was -3.16%; in [8], 1.24%; in [9], 3.29%; in [10], 1.84%; in assay [11], -1.44%; in assay [12], 1.51%. The inhibition in assay [13] is 5.22%; in assay [14], 1.7%; in assay [15], 5.29%; in [16], -2.35%; in assay [17], 5.05%; in assay [18], 1%. Further, the inhibition in assay [19] is -0.78%; in [20], 0.32%.

As to `CN(C)CCOc1ccc(-c2nc(-c3ccncc3)c(-c3ccc4c(c3)CC/C4=N\O)[nH]2)cc1`, the inhibition in [1] came to 4.12%; in [2], 3.08%; in [3] it was 3.59%; in assay [4] it was 1.59%; in assay [5], 5.87%; in [6], 1.86%. Further, the inhibition in assay [7] was 11.1%; in assay [8], 6.01%; in assay [9], 7.95%; in [10] it was 3.78%; in assay [11], -2.98%; in assay [12] it was 2.94%. Also, the inhibition in assay [13] is 6.21%; in [14], 2.41%; in assay [15], 5.88%; in assay [16], 7.36%; in assay [17] it was 9.02%; in assay [18] it was -1.13%. In addition, the inhibition in [19] worked out at 2.18%; in assay [20] it was 1.97%.

As to `COc1ccc(-c2cc(-c3c[nH]nc3-c3ccccn3)ccn2)cc1`, the inhibition in assay [1] worked out at 5.19%; in [2], 3.68%; in assay [3] it was 6.59%; in assay [4] it was 0.11%; in assay [5], 1.79%; in assay [6] it was 1.84%. Moreover, the inhibition in assay [7] amounted to 7.74%; in assay [8], 4.73%; in assay [9], 5.82%; in assay [10], 2.59%; in assay [11] it was 0.46%; in assay [12], 2.18%. Besides, the inhibition was 1.82% in assay [13]; 1.02% in [14]; 1.41% in assay [15]; 4.13% in [16]; -0.9% in [17]; 0.77% in assay [18]. Moreover, the inhibition worked out at 0.26% in [19] and 3.07% in assay [20].

With `Nc1ncc(-c2cccc(S(N)(=O)=O)c2)c2scc(-c3ccc(F)c(Cl)c3)c12`, the inhibition in assay [1] was 3.79%; in [2], 2.58%; in assay [3], 4.97%; in [4], 1.33%; in assay [5], 2.57%; in assay [6], 1.79%. Besides, the inhibition in assay [7] was 2.91%; in assay [8], 2.68%; in [9], 5.08%; in [10] it was -2.34%; in assay [11], -4.84%; in [12], 1.97%. For the same molecule, the inhibition is 3.55% in assay [13]; 1.01% in [14]; 2.29% in assay [15]; -0.13% in assay [16]; 1.9% in [17]; 2.7% in assay [18]. In addition, the inhibition in assay [19] was -0.72%; in assay [20], 1.16%.
